Shown are actives, neighbours in structure and some others; about 3.7% of the full set was active somewhere.
NLRP3 yeast inh – NALP3 inflammasome inhibitors in reconstituted yeast, primary screen, luminescence, uHTS | Yeast reconstituted NLRP3/ASC/caspase-1, beta-gal luminescence, 24 h | inhibition, % at 10 µM | 330,000 tested, 0.39% active;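 active = inhibition of 50% or more; inactive = inhibition below 50%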;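 also: plate controls were induced DMSO wells for no effect and uninduced yeast grown without galactose for full effect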
tim10-1 inh – growth inhibitors of tim10-1 mutant yeast, primary screen, luminescence, uHTS. S. cerevisiae tim10-1 ts strain growth, BacTiter-Glo, 24 h. AID 463190, 2010. 330,000 tested, 2.2% active. inhibition, % at 20 µM;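 active = inhibition of at least 40%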;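 also: mutant grown at 25 °C; 0% = DMSO wells with yeast and 100% = wells holding no yeast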
tim23-1 inh – growth inhibitors of tim23-1 mutant yeast, primary screen, luminescence, uHTS; S. cerevisiae tim23-1 growth, BacTiter-Glo luminescence, 24 h; 330,000 tested, 1.3% active; AID 463212, 2010; inhibition, % at 20 µM;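 active = growth inhibition of the mutant yeast at or above 50%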;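 also: temperature-sensitive mutant grown at 25 °C; plate controls were DMSO-treated mutant yeast for no effect and medium wells lacking yeast for full effect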
PfHsp90 set2 – growth inhibition of PfHsp90-expressing yeast, primary screen, antimalarial PfHsp90 inhibitor project, S. cerevisiae, BacTiter-Glo luminescence, single point, set 2 | BacTiter-Glo ATP, 48 h; yeast lacking PDR1 and PDR3 efflux regulators | inhibition, % at 9.4 µM | 310,000 tested, 0.32% active;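 active = every replicate shows inhibition above about 80%, whatever the replicate mean, limit read from the data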;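 also: 0% = DMSO neutral controls and 100% = 20 µM radicicol positive controls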
TIM10 inh – growth inhibitors of isogenic TIM10 control yeast, primary screen, counter-screen for tim10-1 yeast inhibitor project, luminescence, uHTS. S. cerevisiae TIM10 strain growth, BacTiter-Glo luminescence, 24 h. inhibition, % at 10 µM. 330,000 tested, 1.4% active;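 active = inhibition of 40% or more at the single tested concentration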;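 also: wild-type TIM10 isogenic control strain grown at permissive 25 °C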
tim10-1 confirm – growth inhibitors of tim10-1 mutant yeast, confirmation, single concentration, luminescence, S. cerevisiae. shares compounds with tim10-1 inh. AID 463213, 2010. 7,400 tested, 56% active. S. cerevisiae tim10-1 ts strain growth, BacTiter-Glo, 24 h. inhibition, % at 20 µM;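 active = inhibition of yeast growth at or above a set limit in either of two repeat tests at 20 µM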;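 also: tim10-1 mutant grown at permissive 25 °C to find synthetic lethal compounds; 0% = DMSO yeast wells and 100% = medium wells without yeast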
The depositor's hits bear a star; / = no result shown; ! = not active in a repeat.

SMILES	NLRP3 yeast inh	tim10-1 inh	tim23-1 inh	PfHsp90 set2	TIM10 inh	tim10-1 confirm
CCc1ccc2nc(N3CCN(C(=O)C(C)(C)C)CC3)sc2c1	28	15	22	19	-7	/
N#Cc1ccc(-c2csc(NNC(=O)c3ccccc3)n2)cc1	19	4	9	/	-6	/
Cc1ccc(-n2ncc3c(NCc4cccnc4)ncnc32)cc1C	17	43*	11	-3	24	-10
O=C(Cc1ccccc1)N/N=C/c1ccc2cccc(O)c2n1	4	47*	48	0	20	34*
COc1ccc2c(c1)C(=O)N(c1ccccc1C)C(=O)C2(C)C	32	47*	32	7	33	30
O=C(COn1nnc2ccc(Cl)cc21)Nc1ccc(F)cc1	-20	20	29	-1	28	/
O=C1CC(Sc2cccs2)C(=O)N1c1ccccc1 (stereo unspecified)	35	42*	31	27	19	40*
O=c1[nH]cnc2c1c(-c1ccccc1)cn2-c1ccccc1	-26	34	34	-13	24	/
Cc1ccc(C(=O)C(OC(=O)CN2C(=O)c3ccccc3C2=O)c2ccccc2)cc1C (stereo unspecified)	-48	24	13	19	35	/
O=C(O)C1CCN(C(=O)CSc2nc3cc(Cl)ccc3c(=O)n2Cc2ccccc2)CC1	14	0	9	5	12	/
O=C(NNC(=S)Nc1ccc(Br)cc1)c1ccccc1Br	29	46*	33	-22	36	28
Cc1c(C)c(C)c(S(=O)(=O)NCCC(=O)N2CCN(Cc3ccc(C#N)cc3)CC2)c(C)c1C	9	9	4	-15	3	/
CC(=O)n1cc(Nc2ccc([N+](=O)[O-])cc2)c2ccccc21	7	4	-19	-6	-20	/
Cc1cccc(Cc2cnc(NC(=O)C3=NCCN3)s2)c1	-5	21	-6	/	-4	/
CC(C)(Oc1ccc(Cl)cc1)C(=O)OCC(=O)N1CCN(c2ccccc2)CC1	24	17	36	12	14	/
Cc1ccc(Cl)cc1N1CCN(C(=O)C2(S(=O)(=O)c3ccc(Cl)cc3)CC2)CC1	9	40*	27	/	30	27
COc1ccc(OC)c(/C=C2\SC(N3CCCC(C)C3)=NC2=O)c1 (stereo unspecified)	2	43*	41	-16	11	28
CCc1cccc2sc(N(CCCN3CCOCC3)C(=O)CS(=O)(=O)c3ccccc3)nc12	12	21	30	-14	21	/
Nc1nc(-c2ccccc2)cc(-c2ccccc2O)n1	-4	43*	46	-24	29	-8
CC(C)N(C)C1=CC(=O)C(N(C)C(C)C)=CC1=O	/	/	/	9	/	/
CCOc1ccc(C(C)=O)cc1N1C(=O)C2C3C=CC(O3)C2C1=O (stereo unspecified)	5	55*	-6	-12	-4	23
CNc1nc(N)nc(OC(C(F)(F)F)C(F)(F)F)n1	6	-11	3	16	10	/
O=c1[nH]c2ccc(S(=O)(=O)N3CCCCC3)cc2[nH]1	3	2	4	3	5	/
CC1=C/C(=C(\c2cc(C)c(O)c(Br)c2)c2ccccc2S(=O)(=O)O)C=C(Br)C1=O	28	46*	46	68	33	44*
CC1CCC/C(=N\NC(=S)NCc2ccccc2)C1 (stereo unspecified)	13	41*	35	3	28	32*
O=C(c1ccc2c(c1)OCCO2)N1CCN(c2ncc(C(F)(F)F)cc2Cl)CC1	17	48*	42	-34	10	34*
Cc1cccc(C(CC(=O)N2CCCC2)c2ccccc2)c1O (stereo unspecified)	12	25	34	-8	1	/
CCOc1ccccc1N1CCN(C(=O)c2ccc(-c3ccc(OC(C)=O)cc3)cc2)CC1	3	41*	38	-21	16	23
CC(C)(C)c1ccc(C(=O)c2cn[nH]c2-c2ccccc2O)cc1	35	45*	50	-2	24	35*

Source: PubChem BioAssay (several laboratories)
